From PubChem BioAssay AID588742 (Southern Research Specialized Biocontainment Screening …, 2011)
Among all 1,800 compounds or so, about 410 (23%) were called active. The rule behind the calls is not given here. These entries were drawn from the full list. Results with a measured potency or affinity are listed apart.

test: Vero cell cytotoxicity, cytotoxicity control for flavivirus capping enzyme inhibitors (AID 588742); details: Vero cells viability, cytotoxicity counter-screen; series mostly up to 40 µM; viability: at the top concentration

Row | Structure (SMILES) | viability
1 | C=CCN=C1N[C@@H](c2cccc(C(F)(F)F)c2)C(C(=O)OC)=C(C)N1CC | 96.3% (inactive)
2 | Cc1c(OC(=O)c2ccc([N+](=O)[O-])cc2)c2c(c[n+]1C)COC(C)(C)OC2 | 102% (inactive)
3 | CCOC(=O)c1cc(-c2ccc(/C=C3/C(=O)NC(=O)C(C#N)=C3C)o2)ccc1Cl | 115% (inactive)
4 | CCC(c1ccccc1)C(CC)c1cc(O)c(O)c(O)c1 (stereo not drawn) | 87.2% (inactive)
5 | N#CC1=C(N)C2=C(N3CCCCC3)CCCC2C1(C#N)C#N (stereo not drawn) | 95.8% (inactive)
6 | COc1ccc(C2Nc3cccc4cccc(c34)N2)cc1 | 106% (inactive)
7 | COc1ccc(-c2cc(-c3ccc(Cl)cc3)c(C#N)c(SCC(=O)O)n2)cc1 | 82.6% (inactive)
8 | CCOC(=O)/C(C#N)=C/c1c(N2CCN(CC)CC2)nc2c(C)cccn2c1=O | 102% (inactive)
9 | COc1ccccc1N(O)C1CC(=O)N(c2ccc(F)cc2)C1=O (stereo not drawn) | 105% (inactive)
10 | CC(=O)N(C1=C(Cl)C(=O)c2ccccc2C1=O)c1ccc(C(=O)O)cc1 | 114% [at 20 µM] (inactive)
11 | O=S(c1ccccc1O)S(=O)c1ccccc1O (stereo not drawn) | 106% (inactive)
12 | Cc1cc(=O)n(CCc2ccccc2)c(O)c1C#N | 105% (inactive)
13 | CC1CC2=C(NC(=S)NC2c2ccccc2F)/C(=C/c2ccccc2F)C1 (stereo not drawn) | 85.3% (inactive)
14 | COc1ccc(N2C(=O)C(Cl)=C(N3CCOCC3)C2=O)cc1 | 97.6% (inactive)
15 | O=C1N=c2ccc(Br)cc2=C1c1sc(=S)n(NS(=O)(=O)c2ccccc2)c1O | 91.5% (inactive)
16 | COC(=O)CN(c1ccccc1C)S(C)(=O)=O | 97% (inactive)
17 | COc1cccc(/C=C2\SC(=S)N(C(Cc3ccccc3)C(=O)O)C2=O)c1 (stereo not drawn) | 95.1% (inactive)
18 | COc1ccc(-c2csc(NC(=O)CSc3nc(C)nc4sc(C(=O)O)c(C)c34)n2)cc1 | 94.1% (inactive)
19 | Oc1ccc(/C=N/NC(=S)Nc2cccnc2)c(O)c1O | 92.2% (inactive)
20 | CCSc1ncc(Cl)c(C(=O)N(Cc2ccc(N(C)C)cc2)C2CCS(=O)(=O)C2)n1 (stereo not drawn) | 93.8% (inactive)
21 | CCN(CCO)c1ccc(NC(=S)Nc2cccc(S(=O)(=O)N(C)C)c2)cc1 | 95.5% (inactive)
22 | COc1ccc(NC(=S)NNc2ccc(S(=O)(=O)Nc3ccccc3C(=O)O)cc2[N+](=O)[O-])cc1 | 103% (inactive)
23 | O=C1c2ccccc2C(=O)N1OS(=O)(=O)c1ccc(F)cc1 | 101% (inactive)
24 | CC(C)=CCC1=C(OCC(=O)O)C(=O)c2ccccc2C1=O | 92.7% (inactive)
25 | CN(C)NC(=S)Nc1ccc2nc(-c3ccccn3)c(-c3ccccn3)nc2c1 | 101% (inactive)

Row | Structure (SMILES) | viability
26 | CC(C)c1ccc(S(=O)(=O)/N=C2\C=C(NS(=O)(=O)c3ccccc3)C(=O)c3ccccc32)cc1 | 80% (inactive)
27 | CC(C)c1ccc(S(=O)(=O)c2n[nH]n3c2nc(=O)c2ccccc23)cc1 | 103% (inactive)
28 | Cc1ccc(C(C2C(=O)CC(C)(C)CC2=O)C2C(=O)CC(C)(C)CC2=O)s1 | 93.8% (inactive)
29 | CC1=NN(c2ccc(C(=O)O)cc2)C(=O)/C1=C/c1ccc(-c2ccccc2F)o1 | 101% (inactive)
30 | CC1=NN(c2ccc(Cl)c(C(=O)O)c2)C(=O)/C1=C\c1ccc(-c2ccc(C(=O)O)cc2)o1 | 100% (inactive)
31 | COc1ccc(N2C(=NC(=O)CCCc3ccccc3)SC3CS(=O)(=O)CC32)cc1 (stereo not drawn) | 103% (inactive)
32 | O=C1NC(=S)NC1=Cc1ccco1 | 105% (inactive)
33 | O=C1C(=Cc2cccn2-c2ccc(O)cc2)C(=O)c2ccccc21 | 87.5% (inactive)
34 | COC(=O)c1c(Cl)c2n3ccccc3c(C)c(-c3ccccc3)c-2c1C(=O)OC | 102% (inactive)
35 | COc1ccc(C(C2C(=O)CC(C)(C)CC2=O)C2C(=O)CC(C)(C)CC2=O)cc1CO | 95.5% (inactive)
36 | Cc1ccc(CCCNC(=O)C2CCC(=O)N(Cc3cccc(F)c3)C2)cc1 (stereo not drawn) | 91.8% (inactive)
37 | CC(C)(C)OC(=O)N1CCN(C(=O)c2ncn(Cc3ccccc3)c2C(=O)N2CCN(C(=O)OC(C)(C)C)CC2)CC1 | 101% (inactive)
38 | CC1(C(=O)NNC(=O)c2ccc([N+](=O)[O-])cc2)CC1(Br)Br (stereo not drawn) | 99.5% (inactive)
39 | O=C(O)COc1ccccc1C(Nc1ccccn1)c1cc(Cl)c2cccnc2c1O (stereo not drawn) | 106% (inactive)
40 | COc1ccc(NC(=O)c2ccccn2)cc1OC | 97.5% (inactive)
41 | CC(=O)NC(c1ccco1)c1cc(Cl)c2ccccc2c1O (stereo not drawn) | 102% (inactive)
42 | CCC(=O)NC(c1ccco1)c1cc(Cl)c2ccccc2c1O (stereo not drawn) | 95.8% (inactive)
43 | C=CCS/C(N)=N\N=C\c1cc(Br)cc([N+](=O)[O-])c1O | 90.7% (inactive)
44 | COc1cccc(CNC(=O)CCc2nnc3ccc(NCCCN4CCCC4=O)nn23)c1 | 96.2% (inactive)
45 | CCOC(=O)C1Nc2ccccc2C2C(O)C(O)CC12 (stereo not drawn) | 88.7% (inactive)
46 | COC1C=COC2(C)Oc3c(C)c(O)c4c(O)c(c(CN5CCN(C)CC5)c(O)c4c3C2=O)NC(=O)C(C)=CC=CC(C)C(O)C(C)C(O)C(C)C(OC(C)=O)C1C (stereo not drawn) | 99.8% (inactive)
47 | O=C(C1=C(O)C(=O)N(Cc2ccco2)C1c1cccnc1)c1cc2ccccc2o1 (stereo not drawn) | 112% (inactive)
48 | O=C(O)CN1C(=O)/C(=C\c2cccc(OCc3ccccc3F)c2)SC1=S | 93% (inactive)
49 | COc1cc(NC(=O)CSc2ncnc3sc4c(c23)CCC(C)C4)c(C(=O)O)cc1OC (stereo not drawn) | 104% (inactive)
50 | CCOC(=O)c1ccc2c(c1)n(CCO)c(C)[n+]2CC | 100% (inactive)

Row | Structure (SMILES) | viability
51 | Cc1cccc2cc(C#N)c(N3CCC(O)CC3)nc12 | 93.1% (inactive)
52 | COc1cccc(N2C(=O)CC(Nc3ccc(N4CCOCC4)cc3)C2=O)c1 (stereo not drawn) | 98.2% (inactive)
53 | Cc1cc(C(C2C(=O)CC(C)(C)CC2=O)C2C(=O)CC(C)(C)CC2=O)cc(C)c1OC(F)F | 103% (inactive)
54 | O=C(/C=C/c1ccccc1)n1cnnc1SC/C=C/c1ccccc1 | 98.6% (inactive)
55 | O=C(O)c1cc(NCc2ccc(F)cc2)ccc1N1CCOCC1 | 100% (inactive)
56 | COC(=O)CCC(=O)OC1(C)C(=O)C2=CN(C3CC3)C(c3ccc(OC)cc3)=CC2=C(Br)C1=O (stereo not drawn) | 98% (inactive)
57 | Cc1ccc(N2C(=O)C(Cl)=C(N3CCOCC3)C2=O)cc1Cl | 110% (inactive)
58 | CCOc1cc(C(c2c(C)[nH][nH]c2=O)c2c(C)[nH][nH]c2=O)cc([N+](=O)[O-])c1O | 95.1% (inactive)
59 | Cc1ccc(C)c(N=Cc2cc3c(cc2[N+](=O)[O-])OCO3)c1 | 95.3% (inactive)
60 | O=C(O)c1cc([N+](=O)[O-])c(Sc2nc3ccccc3[nH]2)c([N+](=O)[O-])c1 | 98.8% (inactive)
61 | O=[N+]([O-])c1cc2ccccc2c(O)c1O | 102% (inactive)
62 | CCC1=NN2C(=N)/C(=C\c3ccc(OCc4cc(=O)n5nc(CC)sc5n4)c(OC)c3)C(=O)N=C2S1 | 97.3% (inactive)
63 | Cc1c(C2CC(=O)N(c3ccccc3)C2=O)[nH]n(-c2ccccc2)c1=O (stereo not drawn) | 101% (inactive)
64 | O=C(O)CCc1ccc(-c2ccc(Br)cc2)n1-c1ccc(O)cc1 | 95% (inactive)
65 | CCCOc1cccc(C2C(C(=O)c3cc4ccccc4o3)=C(O)C(=O)N2c2cc(C)on2)c1 (stereo not drawn) | 87.3% (inactive)
66 | O=c1c2ccccc2nc2ccc(NCc3ccco3)nn12 | 97% (inactive)
67 | CCOc1cc(/C=N/Nc2ccc(S(=O)(=O)Nc3ccccc3C(=O)O)cc2[N+](=O)[O-])cc(Cl)c1O | 100% (inactive)
68 | Cc1nn(-c2ccccc2)c(Cl)c1/C=N/Nc1ccc(S(=O)(=O)Nc2ccccc2C(=O)O)cc1[N+](=O)[O-] | 90.9% (inactive)
69 | C=CCOc1cccc(C2C(C(=O)c3ccc(C)o3)=C(O)C(=O)N2c2nccs2)c1 (stereo not drawn) | 93.2% (inactive)
70 | O=C1C(C=NCc2ccco2)=C(O)c2ccccc21 | 104% (inactive)
71 | CC(C)C(C(=O)O)N1C(=O)/C(=C/C=C/c2ccco2)SC1=S (stereo not drawn) | 97% (inactive)
72 | CC(C(=O)O)N1C(=O)/C(=C/C=C/c2ccco2)SC1=S (stereo not drawn) | 95.8% (inactive)
73 | Cc1ccc(S(=O)(=O)NN/C(=N/S(=O)(=O)c2ccccc2)c2ccccc2)cc1 | 101% (inactive)
74 | Cc1nn(-c2ccccc2)c2c1C(c1ccncc1)C(C#N)=C(N)O2 (stereo not drawn) | 100% (inactive)
75 | Cn1nc([N+](=O)[O-])c(C(C#N)c2nc3ccccc3n2C)c(Cl)c1=O (stereo not drawn) | 93.4% (inactive)

Row | Structure (SMILES) | viability
76 | CCn1nc([N+](=O)[O-])c(C(C#N)c2nc3ccccc3n2C)c(Cl)c1=O (stereo not drawn) | 101% (inactive)
77 | COC(=O)c1ccccc1N/C=C1\CCc2c(c(C)nn2-c2ccccn2)C1=O | 86.9% (inactive)
78 | CCc1sc(/C=C(/C#N)C(N)=S)cc1[N+](=O)[O-] | 102% (inactive)
79 | Cc1ccc(-n2nc(C)c3c2OC(N)=C(C#N)C3c2ccco2)cc1 (stereo not drawn) | 98.1% (inactive)
80 | CCSc1nnc(NC(=O)c2nc(S(=O)(=O)Cc3ccc(F)cc3)ncc2Cl)s1 | 95.4% [at 20 µM] (inactive)
81 | CCOC(=O)c1c(-c2ccc(-c3ccccc3)cc2)csc1NC(=O)C1C2CCC(O2)C1C(=O)O (stereo not drawn) | 83.1% (inactive)
82 | Cc1noc(C)c1C(=O)Nc1ccc(N(C)C)cc1 | 106% (inactive)
83 | CCC(=O)OC1(C)C(=O)C=C2C=C(C3CC3)OC=C2C1=O (stereo not drawn) | 104% (inactive)
84 | COc1ccc(/C=N/NC(=O)c2nnn(-c3nonc3N)c2CN(C)C2CCCCC2)cc1 | 100% (inactive)
85 | C#CCOc1c(Cl)cc(/C=C2/C(=O)ON=C2C)cc1OCC | 102% (inactive)
86 | COc1cc(/C=C2\S/C(=N/S(=O)(=O)Cc3ccccc3)NC2=O)c([N+](=O)[O-])cc1OC | 107% (inactive)
87 | COc1ccc(S(=O)(=O)Nc2c(O)ccc3ccccc23)cc1OC | 102% (inactive)
88 | NC(=S)n1[nH]c(-c2ccc([N+](=O)[O-])cc2)c(N=Nc2ccccc2[N+](=O)[O-])c1=O | 102% (inactive)
89 | CN1C(=O)/C(=C/c2ccc(C(=O)Nc3ccc(O)cc3C(=O)O)cc2)SC1=S | 93.6% (inactive)
90 | Cc1cccc(C)c1NC(=S)NC(=O)c1ccc(Br)o1 | 83.4% (inactive)
91 | CS(=O)(=O)c1ncc(Cl)c(C(=O)Nc2ccc(N3CCOCC3)cc2)n1 | 92.7% (inactive)
92 | CCC(CO)Oc1cc(NCc2cccc(C)c2)c2ncn(C(C)C)c2c1 (stereo not drawn) | 89% (inactive)
93 | CC1(C)CC(=O)C2=C(C1)c1c(ccc3ccccc13)NC2c1cc([N+](=O)[O-])cc([N+](=O)[O-])c1O (stereo not drawn) | 83.6% (inactive)
94 | N=C1/C(=C\c2ccc(OC(=O)c3ccccc3Cl)cc2)C(=O)N=C2SC(N3CCOCC3)=NN12 | 101% (inactive)
95 | Nc1nc(C2C(=O)CCCC2=O)cs1 | 97.5% (inactive)
96 | O=C(Nc1c(F)c(F)c(F)c(F)c1F)NC1CCCCC1 | 93.3% (inactive)
97 | O=C(O)c1ccccc1N=Nc1c(O)[nH]c2ccc([N+](=O)[O-])cc12 | 86.8% (inactive)
98 | CC(C)c1ccc(N2C(=O)C(Cl)=C(N3CCOCC3)C2=O)cc1 | 97.4% (inactive)
